The text below walks through data of the supplement of paper PMC12067093, “Discovery and optimisation of a covalent ligand for TRIM25 and its application to targeted protein ubiquitination” (Chemical Science, 2025).

Compound in this assay: Cc1cc(ccc1-c1ccccc1)C(=O)N1CCCN(CC1)C(=O)CCl [compound 10]
Put plainly: probe-labelled cysteine peptide fold change vs DMSO (competition) (log2 fold change); higher = less target engagement (more negative = stronger competition). The following applies: THP-1, incubation time: 4 h.

Of roughly 21,000 targets only a part is listed; those with the largest changes were picked by preference.
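Also: competitive profiling in live THP-1 cells: cysteine peptides tagged with an iodoacetamide desthiobiotin (IA-DTB) probe, intensity after compound treatment relative to DMSO-treated cells.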

On to “NT5C3B_Q969T7_73_IISEECR (UniProt Q969T7)”, for which the “probe-labelled cysteine peptide fold change” value was -0.00671 (10 µM) and 0.268 (50 µM).

Turning to “NRAS_P01111_51_KQVVIDGETCLLDILDTAGQEEYSAMRDQYMR<|>HRAS_P01112_51_KQVVIDGETCLLDILDTAGQEEYSAMRDQYMR (UniProt P01112+P01111)”, the “probe-labelled cysteine peptide fold change” value reads like this: (10 µM) -0.209; (50 µM) -0.642.

With “P3H1_Q32P28_568_LDTPLYFSYSHLVCR (UniProt Q32P28)”, the “probe-labelled cysteine peptide fold change” value (10 µM) was -0.35 and the “probe-labelled cysteine peptide fold change” value (50 µM) worked out at 0.386.

Regarding “OSTC_Q9NRP0_14_VPFLVLECPNLK (UniProt Q9NRP0)”, the “probe-labelled cysteine peptide fold change” value reads like this: (10 µM) 0.025; (50 µM) -0.0744.

Take MYO6_Q9UM54_321_MCTAMK (UniProt Q9UM54): the “probe-labelled cysteine peptide fold change” value is 0.00117 (10 µM) and -0.218 (50 µM).

With “NFKB1_P19838_61_YVCEGPSHGGLPGASSEK (UniProt P19838)”, the “probe-labelled cysteine peptide fold change” value is, setting by setting: (10 µM) 0.0894; (50 µM) -0.824.

In the case of “PARK7_Q99497_53_DVVICPDASLEDAK (UniProt Q99497)”, the “probe-labelled cysteine peptide fold change” value is, setting by setting: (10 µM) -0.432; (50 µM) 0.291.

As for “PA2G4_Q9UQ80_85_GIAFPTSISVNNCVCHFSPLK (UniProt Q9UQ80)”, the “probe-labelled cysteine peptide fold change” value was 0.203 (10 µM) and -0.024 (50 µM).

Turning to “PAICS_P22234_266_SESQCR (UniProt P22234)”, the “probe-labelled cysteine peptide fold change” value by setting is: (10 µM) 0.613; (50 µM) 1.39.

With “NECTIN2_Q92692_238_ADGVTVTCK (UniProt Q92692)”, the “probe-labelled cysteine peptide fold change” value by setting is: (10 µM) -0.148; (50 µM) -0.394.

As for “NFS1_Q9Y697_353_HHYPGCINLSFAYVEGESLLMALK (UniProt Q9Y697)”, the “probe-labelled cysteine peptide fold change” value is 0.466 (10 µM) and 0.42 (50 µM).

Turning to “NOMO3_P69849_565_ISIMHEDWCWK<|>NOMO1_Q15155_565_ISIMHEDWCWK<|>NOMO2_Q5JPE7_565_ISIMHEDWCWK (UniProt Q5JPE7+Q15155+P69849)”, the “probe-labelled cysteine peptide fold change” value runs as follows: (10 µM) 0.0786; (50 µM) 0.28.

Take “NUBP1_P53384_8_MEEVPHDCPGADSAQAGR (UniProt P53384)”: the “probe-labelled cysteine peptide fold change” value runs as follows: (10 µM) 1.37; (50 µM) 1.35.

For the target “NSDHL_Q15738_86_FFLGDLCSR (UniProt Q15738)”, the “probe-labelled cysteine peptide fold change” value is, setting by setting: (10 µM) -0.104; (50 µM) 0.0788.

Consider “OAT_P04181_93_YFDFLSSYSAVNQGHCHPK (UniProt P04181)”, for which the “probe-labelled cysteine peptide fold change” value came out at 0.0237 (10 µM) and 0.0378 (50 µM).

In the case of “P4HB_P07237_397_KNVFVEFYAPWCGHCK (UniProt P07237)”, the “probe-labelled cysteine peptide fold change” value (10 µM) was -0.644 and the “probe-labelled cysteine peptide fold change” value (50 µM) is -2.76.

In the case of “NIPSNAP3A_Q9UFN0_135_QESEITYLVPWCK (UniProt Q9UFN0)”, the “probe-labelled cysteine peptide fold change” value runs as follows: (10 µM) 0.151; (50 µM) 0.389.

As for “NOP2_P46087_463_VLLDAPCSGTGVISK (UniProt P46087)”, the “probe-labelled cysteine peptide fold change” value was -0.0187 (10 µM) and 0.0458 (50 µM).

As for “MYO6_Q9UM54_790_RVNHWLTCSR (UniProt Q9UM54)”, the “probe-labelled cysteine peptide fold change” value by setting is: (10 µM) 0.104; (50 µM) 0.475.

On to “NOTCH2_Q04721_427_GADCTEDVDECAMANSNPCEHAGK (UniProt Q04721)”, for which the “probe-labelled cysteine peptide fold change” value is 0.149 (10 µM) and 0.115 (50 µM).

For the target “PALD1_Q9ULE6_65_VAPVVITYNCK (UniProt Q9ULE6)”, the “probe-labelled cysteine peptide fold change” value is 0.106 (10 µM) and -0.15 (50 µM).

With “P4HB_P07237_53_YLLVEFYAPWCGHCK (UniProt P07237)”, the “probe-labelled cysteine peptide fold change” value runs as follows: (10 µM) -1.15; (50 µM) -1.6.

In the case of “NFX1_Q12986_295_STCDSENLAVINK (UniProt Q12986)”, the “probe-labelled cysteine peptide fold change” value reads like this: (10 µM) 0.0638; (50 µM) -0.0574.

Consider “NUMA1_Q14980_961_QFCSTQAALQAMER (UniProt Q14980)”, for which the “probe-labelled cysteine peptide fold change” value reads like this: (10 µM) -0.0783; (50 µM) -1.25.

For “NT5DC1_Q5TFE4_139_YYFYDNYFDLPGALLCAR (UniProt Q5TFE4)”, the “probe-labelled cysteine peptide fold change” value runs as follows: (10 µM) 1.21; (50 µM) 1.46.

Consider “PARP14_Q460N5_509_VTQHLCLK (UniProt Q460N5)”, for which the “probe-labelled cysteine peptide fold change” value (10 µM) came to 0.0914 and the “probe-labelled cysteine peptide fold change” value (50 µM) was 0.48.

Consider “P4HTM_Q9NXG6_156_PLLFEIPGFLTDEECR (UniProt Q9NXG6)”, for which the “probe-labelled cysteine peptide fold change” value reads like this: (10 µM) 0.372; (50 µM) 0.492.

Turning to “PALD1_Q9ULE6_382_AITACAELHDLK (UniProt Q9ULE6)”, the “probe-labelled cysteine peptide fold change” value is -0.02 (10 µM) and -0.092 (50 µM).

For “PAK2_Q13177_352_ECLQALEFLHANQVIHR (UniProt Q13177)”, the “probe-labelled cysteine peptide fold change” value came out at 0.441 (10 µM) and 0.0289 (50 µM).

Consider “NUP205_Q92621_698_CEEYPLTR (UniProt Q92621)”, for which the “probe-labelled cysteine peptide fold change” value is 0.0608 (10 µM) and -0.00172 (50 µM).

As for “MYO9B_Q13459_1876_ITTCVEMLIK (UniProt Q13459)”, the “probe-labelled cysteine peptide fold change” value by setting is: (10 µM) 0.0944; (50 µM) -0.0605.

Take “NOL9_Q5SY16_637_TVNCLLVGAIAIPHCVLK (UniProt Q5SY16)”: the “probe-labelled cysteine peptide fold change” value (10 µM) was -0.0765 and the “probe-labelled cysteine peptide fold change” value (50 µM) is -0.381.

Regarding “NR2F6_P10588_316_AIALFTPDACGLSDPAHVESLQEK (UniProt P10588)”, the “probe-labelled cysteine peptide fold change” value by setting is: (10 µM) -0.711; (50 µM) -1.1.

In the case of “NACC2_Q96BF6_393_NTLANSCGTGIR<|>NACC1_Q96RE7_416_NTLANSCGTGIR (UniProt Q96RE7+Q96BF6)”, the “probe-labelled cysteine peptide fold change” value by setting is: (10 µM) -0.485; (50 µM) 0.031.
